The record followed here is PubChem BioAssay AID738 (SRMLSC, 2007).

In all, about 98,000 compounds went through this assay and about 4,900 (5%) were called active. The sample holds actives, similar compounds and a random draw of the others, so the mix is not that of the screen. Cut-off read from the data, not from the text of the source: active = inhibition above about 30%; inactive = the rest.

This test in a line: yeast control strain growth suppression – counter-screen for post-Golgi transport modulator project, primary screen (AID 738). To be noted: efflux-deficient yeast background strain, growth absorbance A615, 16 h; at 10 µM; hits give high values. (A counterscreen serves to expose hits that act by an unwanted route or on another target.)
One may read the inhibition as the change of the read-out against control, counted positive when it falls. As for `Cc1ccc2nc(SCc3nnc(-c4ccccc4[N+](=O)[O-])o3)c(C#N)cc2c1`, the inhibition was 23.2% (inactive). Under `O=C(Nc1ccc2c(c1)OCCO2)c1cnccn1` stands 14.2% (inactive); under `COC(=O)C(NC(=O)c1ccc(OC)cc1)(Nc1ncc(S(=O)(=O)c2ccc([N+](=O)[O-])cc2)s1)C(F)(F)F` (configuration not stated), 6.12% (inactive).

`CCOC1CS(=O)(=O)CC1OCC` (configuration not stated): the inhibition was 8.62% (inactive). Then `Cc1cc(C)nc(NC(=O)Nc2ccccc2C(F)(F)F)n1`, with 34.3% (active). Then `CC(=O)c1cnc(SCCN2C(=O)c3ccccc3C2=O)nc1C`, with -2.62% (inactive); and `O=C(NCc1cccnc1)c1ccc(CS(=O)(=O)c2ccc(Br)cc2)o1`, with -2.42% (inactive); and `O=C(NCCCN1CCOCC1)c1cc2c(s1)CCC2`, with -14.4% (inactive). Then `CC(C)(C)NC(=O)NC(=O)COC(=O)Cn1c(C(F)(F)F)nc2ccccc21`, with 2.81% (inactive); and `Cc1nn(-c2ncc(C(F)(F)F)cc2Cl)c(=O)n1-c1ccccc1`, with 10.2% (inactive); and `CCOC(=O)c1ccc(N2C(=O)CC(N3CCC(C(=O)OCC)CC3)C2=O)cc1` (configuration not stated), with 0% (inactive). As to `C=CCn1c(N)c(C(=O)OCC(C)C)c2nc3ccccc3nc21`, the inhibition was 9.88% (inactive).

For `Cn1c(=O)n(C)c2cc(C(=O)Nc3ccc4c(c3)OCO4)ccc21`, the inhibition was 1.14% (inactive).

As to `CCOC(=O)c1[nH]c2ccc(OC)cc2c1NC(=O)CCN1CCN(Cc2ccccc2)CC1`, the inhibition is 1.92% (inactive).

With `CC(C)NC(=O)c1ccccc1S(=O)c1ccccc1C#N` (configuration not stated), the inhibition was -5.45% (inactive). For the molecule `C=CCn1c(SCC(=O)NCc2ccccc2)nnc1-c1cc(Br)ccc1O`, the inhibition was 1.48% (inactive).

With `O=C(Nc1ccccc1)c1nnsc1S(=O)(=O)c1ccc(Cl)cc1`, the inhibition is 97.8% (active).

`Cc1ccc(-c2ccnc3nc(Sc4ncc(C(F)(F)F)cc4Cl)nn23)cc1`: the inhibition is 36.2% (active).

For `CCOC(=O)c1c(-c2ccc(C)cc2C)csc1NC(=O)CSc1nnnn1C`, the inhibition is 66.1% (active). Under `O=C(CCn1c(=O)[nH]c2ccccc2c1=O)NCCCN1CCN(c2cccc(Cl)c2)CC1` stands 1.72% (inactive). Then `CCc1nc2oc3ccccc3c(=O)c2c(=O)n1Cc1ccc(OC)cc1`, with 11.8% (inactive); and `COc1cccc(NC(=O)Cc2ccc(C)cc2)c1`, with 2.33% (inactive); and `COC(=O)c1ccccc1NC(=O)CN(Cc1ccc(Cl)cc1)S(C)(=O)=O`, with 20.7% (inactive). Then `COc1ccccc1N1CC(C(=O)Nc2ccc(S(=O)(=O)N3CCOCC3)cc2)CC1=O` (configuration not stated), with 5.2% (inactive); and `CCn1c(SCC(=O)Nc2ccc3c(c2)OCCO3)nc2c(c1=O)SC(C)C2` (configuration not stated), with 6.57% (inactive); and `Cc1ccc(-c2nc3c(cnn3-c3ccccc3)c(=O)o2)cc1`, with 15.6% (inactive). On to `CC(C)OCCCNC(=O)C1CC(=O)N(C2CCCCCCC2)C1` (configuration not stated), for which the inhibition was 0.87% (inactive).

With `O=S(=O)(c1ccccc1)N(CC(O)CN1CCCCC1)c1ccccc1` (configuration not stated), the inhibition was -1.97% (inactive).

As to `O=S(=O)(/N=C(/Nc1ccccn1)c1ccccc1)c1ccc(Cl)cc1`, the inhibition was 1.53% (inactive). On to `O=C1CC(c2ccccc2)C(=O)N1c1cccc(O)c1` (configuration not stated), for which the inhibition is 47.5% (active). Consider `COc1ccc(CNC(=O)C2CCC(CNc3c(N4CCOCC4)c(=O)c3=O)CC2)cc1` (configuration not stated), for which the inhibition was 3.7% (inactive). Under `O=C(CSc1nnc(Cc2ccccc2)n1-c1ccccc1)N1CCOCC1` stands -1.82% (inactive); under `Cc1ccc(OCC(=O)N/N=C/c2ccncc2)cc1`, 7.69% (inactive). Under `CC1CC2=C(CC1/C=N/NC(N)=S)C(C)(C)CCC2` (configuration not stated) stands 90.2% (active); under `COc1ccc(C(=O)Nc2ncc3c(n2)-c2ccccc2CC3)cc1`, -6.73% (inactive).

Consider `O=C(NC1CCN(Cc2ccccc2)CC1)c1ccccc1F`, for which the inhibition is 6.56% (inactive). Under `CCn1c(O)c2ccc(C(=O)N=NC(=O)c3cccnc3)cc2c1O` stands 1.24% (inactive). For `CCC(C)NC(=O)c1c(N)n(/N=C/c2cccs2)c2nc3ccccc3nc12` (configuration not stated), the inhibition was -2.86% (inactive). Then `Cc1ccc(-c2nn(C(C)(C)C)c3ncnc(N)c23)cc1`, with 52.1% (active). As to `O=C(Nc1cccn(Cc2c(Cl)cccc2Cl)c1=O)c1ccc(Cl)cc1`, the inhibition was -8.03% (inactive). Then `CCC(C)n1c(-c2cc(OC)c(OC)c(OC)c2)nc2nc3ccccc3nc21` (configuration not stated), with 38.7% (active); and `COC(=O)c1cc(OC)c(OC)cc1NC(=O)CSc1ccc(C)cc1`, with 4.16% (inactive). Then `O=C(O)COc1ccc(-c2nccc(-c3cccs3)n2)cc1`, with 0.28% (inactive); and `CCCC(=O)N1CCc2[nH]c3ccccc3c2C1`, with -9.39% (inactive). Then `Cn1c(=O)n(C)c2cc(/C=N/NC(=O)c3cccc(Br)c3)ccc21`, with -10.6% (inactive); and `COc1ccc2c(c1)OC(O)(C(F)(F)C(F)F)CC2=O` (configuration not stated), with 34.1% (active); and `Cn1nnnc1SCC(=O)Nc1ccccc1C(=O)NC1CC1`, with 2.02% (inactive).

On to `O=C(CSc1nc(-c2ccco2)cc(C(F)(F)F)n1)NCc1cccs1`, for which the inhibition is 8.94% (inactive). Then `Cc1ccc(Oc2ccc3c(c2)C(=O)N(c2cccc4cccnc24)C3=O)cc1`, with 9.43% (inactive).

Regarding `Cc1nn(C)cc1/C=C1\CCC/C(=C\c2cn(C)nc2C)C1=O`, the inhibition is 12.9% (inactive). With `Cc1ccccc1-c1nc(CS(=O)(=O)CC(=O)N2CCc3ccccc3C2)c(C)o1`, the inhibition was 30.9% (active). Under `COC(=O)Cc1nc2ccccc2[nH]1` stands 0.73% (inactive); under `CCn1c(SCC(=O)Nc2cc(C)c(Cl)cc2OC)nnc1-c1ccco1`, 26.5% (inactive); under `CCOC(=O)N1CCN(C(=O)CN(c2ccc(C)c(C)c2)S(=O)(=O)c2ccccc2)CC1`, -2.62% (inactive). `COc1cccc(NC(=O)c2nn(C34CC5CC(CC(C5)C3)C4)cc2[N+](=O)[O-])c1`: the inhibition was 26.5% (inactive). Then `Cc1cc(C(=O)Nc2c(C)nn(Cc3ccccc3)c2C)on1`, with 8.88% (inactive); and `CNC(=S)N1N=C(c2ccccc2)CC1c1ccc(Br)cc1` (configuration not stated), with 80.4% (active).

For the molecule `CC(Oc1ccc(-c2ccccc2)c(F)c1)c1ccn(S(=O)(=O)c2cccc3ccccc23)n1` (configuration not stated), the inhibition is 7.08% (inactive).

Take `CCOc1ccc(Cn2c(SCCCCC#N)nc3c2c(=O)n(C)c(=O)n3C)cc1OCC`: the inhibition was 8.56% (inactive). Under `Cc1cc(N)n2nc(-c3ccc(C(C)(C)C)cc3)cc2n1` stands 31% (active). Then `CC1(C)CC(=O)C(C=NCCN2CCN(C(=S)Nc3cccc(Cl)c3)CC2)=C(O)C1`, with 1.4% (inactive); and `CCn1cc(C(=O)N2CCN(Cc3ccc4c(c3)OCO4)CC2)c2cc(OC)c(OC)cc2c1=O`, with -2.75% (inactive). Under `CCOC(=O)Cc1csc(NC(=O)CSc2nc(C)cc(=O)[nH]2)n1` stands 3.73% (inactive); under `CCOC(=O)c1cnc(-c2ccccc2)nc1Oc1ccc(C)cc1`, 4.35% (inactive); under `O=c1c2ccccc2c(-c2ccc(F)cc2)nn1-c1ccc(C(F)(F)F)cc1`, 23.4% (inactive). Take `C=C(C)COc1ccc(-c2n[nH]c(C)c2-c2ccccc2OC)c(O)c1`: the inhibition is 7.96% (inactive).

Consider `CCCCCCOC(=O)NCC(O)c1ccccc1` (configuration not stated), for which the inhibition is 4.19% (inactive). Then `S=c1[nH]nc(-c2ccco2)n1/N=C/c1ccc(Br)s1`, with 32.1% (active); and `Cc1nc(SCC(=O)Nc2cc(C)on2)c2c(C)c(C)sc2n1`, with -1.7% (inactive); and `NC(=O)c1c(NC(=O)CSc2nnc(-c3ccco3)n2N)sc2c1CCCC2`, with -1.04% (inactive). Then `Cc1cc(C(=O)Nc2c(C)n(C)n(-c3ccccc3)c2=O)cs1`, with 2.08% (inactive); and `COc1ccccc1CNC(=O)c1ccc(SC)cc1OC`, with 17.5% (inactive). Then `Cc1cccc(NC(=O)CN2C(=O)CNC2=O)c1`, with 9.16% (inactive); and `Clc1ccc(-c2nnc(-c3ccccc3)nc2N2CCSCC2)cc1`, with 51% (active). On to `CCOC(=O)c1sc(C)c2c1NC(C)(c1cccc3ccccc13)NC2=O` (configuration not stated), for which the inhibition is 30.4% (active). Turning to `Cc1c(Br)cc(C(=O)N2CCCCCC2)c(C)c1C`, the inhibition was 38.8% (active). Consider `O=C(CCc1ccc(S(=O)(=O)NC2CCCCC2)cc1)NCc1ccccc1`, for which the inhibition is 1.21% (inactive). Under `CCC(C)(C)n1nnnc1C(c1ccccc1OC)N1CCSCC1` (configuration not stated) stands 17.9% (inactive); under `Nc1c(-c2ccc(F)cc2)cnc2ncnn12`, 1.38% (inactive); under `O=C(CN1CCN(S(=O)(=O)c2ccc3ccccc3c2)CC1)NC(=O)NC1CCCCC1`, 19.7% (inactive). In the case of `COc1ccc(CCNC(=O)c2ccco2)cc1`, the inhibition is 14.4% (inactive). Under `CCN(CC)C(=O)CCC(=O)Nc1ccc(C(=O)OC)cc1` stands 1.42% (inactive). Consider `O=C(COC(=O)c1ccccc1SCC(=O)NC1CCCCC1)NC1CCCCC1`, for which the inhibition was 0.43% (inactive). Then `COc1ccc(-c2nc(CS(=O)CC(=O)N3CCc4ccccc4C3)c(C)o2)cc1` (configuration not stated), with 4.85% (inactive); and `CCOc1ccc(NC(=O)CCS(=O)(=O)c2cccc3nsnc23)cc1`, with 32.5% (active). Take `Cc1cc(C)c2cc(CN(Cc3nnnn3Cc3ccc(F)cc3)C3CCCC3)c(=O)[nH]c2c1`: the inhibition was 41.1% (active).

For the molecule `Cc1cccc2cc(CN(Cc3ccc4c(c3)OCO4)Cc3nnnn3C3CCCC3)c(=O)[nH]c12`, the inhibition is 20.4% (inactive). Then `CCOc1ccc(OCC)c(NC(=O)CN(C)S(=O)(=O)c2cccc3nsnc23)c1`, with 0.74% (inactive). Under `Cn1nc(-c2ccc(Cl)cc2)c2cc(C(=O)NCc3ccco3)sc21` stands 34.4% (active). Regarding `CC(Oc1ccc(F)cc1F)C(=O)/C=C/N(C)C` (configuration not stated), the inhibition is -1.04% (inactive). Then `COc1ccc(-c2cc(C(=O)n3cnc4ccccc43)c3ccccc3n2)cc1`, with 15.1% (inactive); and `Cc1cc(C)n(-c2c(F)c(F)c(COC(=O)c3ccccc3)c(F)c2F)n1`, with 25.1% (inactive).

As to `O=S(=O)(c1ccc(OCC(O)CN2CCN(c3ccccc3Cl)CC2)cc1)N1CCOCC1` (configuration not stated), the inhibition was -0.44% (inactive).

Take `CN1CC(c2ccccc2)C2(COc3ccccc3C2=O)C12C(=O)Nc1ccccc12` (configuration not stated): the inhibition was 32.5% (active). Under `O=C(CN1C(=O)NC2(CCCC2)C1=O)Nc1ccc(F)c(F)c1F` stands 3.79% (inactive). Under `OC(COc1cccc(OCC(O)CN2CCCC2)c1)CN1CCCC1` (configuration not stated) stands 0.3% (inactive). As to `CC1(C)CCCC2=C1CC1C(=O)N(c3ccccc3)C(=O)C1C2` (configuration not stated), the inhibition was 18.5% (inactive).

Turning to `COCCCNC(=O)C1CC(=O)N(CCc2ccccc2)C1` (configuration not stated), the inhibition is 5.92% (inactive). Then `O=C(NC(Nc1nc2ccc([N+](=O)[O-])cc2s1)(C(F)(F)F)C(F)(F)F)c1ccccc1`, with 89.5% (active). Under `CN1CCN(C(=O)C2C3C=CC(C3)C2C(=O)O)CC1` (configuration not stated) stands 36.6% (active); under `COc1cccc(CNCCc2c[nH]c3ccccc23)c1OCc1ccccc1F`, 15.9% (inactive); under `CC(=O)c1ccc(Cc2ncc(C(F)(F)F)cc2Cl)s1`, 5.66% (inactive).
